# Test results: PubChem BioAssay AID1159580 (chemical genetic matrix, 2015)
# Out of some 5,500 compounds screened, about 2,000 (36%) were called active. About 18% were inconclusive and are not listed. Some of the results follow. Unmarked numbers belong to inactive results. No stated cut-off is given here; in the data, active means normalized growth mostly below about 0.91 (no sharp cut-off); inconclusive means no clear call, values can overlap the other calls; inactive means mostly above about 0.92.
# Assay: chemical genetic growth profiling, strain panel (AID 1159580);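 further: tested at 20 µM; growth read once vehicle control cultures reached saturation at 30 °C; 1 = growth at the plate median or of vehicle wells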
# Conditions: growth OD
structure (smiles),measurement,setting,value
S=c1[nH]c2ccccc2s1,normalized growth,"S. cerevisiae deletion strains, locus YKL009W, strain mrt4, stronger effect = lower value",0.996
same,normalized growth,"S. cerevisiae deletion strains, locus YKL068W, stronger effect = lower value",1.02
same,normalized growth,"S. cerevisiae deletion strains, locus YKL085W, strain MDH1 (second series), stronger effect = lower value",1.01
same,normalized growth,"S. cerevisiae deletion strains, locus YKL085W, strain MDH1, stronger effect = lower value",1.01
same,normalized growth,"S. cerevisiae deletion strains, locus YKL160W, strain elf1, stronger effect = lower value",1.01
same,normalized growth,"S. cerevisiae deletion strains, locus YKL190W, strain CNB1, stronger effect = lower value",0.99
same,normalized growth,"S. cerevisiae deletion strains, locus YKR001C, strain vps1, stronger effect = lower value",0.954
same,normalized growth,"S. cerevisiae deletion strains, locus YKR026C, strain gcn3, stronger effect = lower value",0.992
same,normalized growth,"S. cerevisiae deletion strains, locus YKR091W, strain srl3, stronger effect = lower value",0.999
same,normalized growth,"S. cerevisiae deletion strains, locus YLL001W, strain dnm1, stronger effect = lower value",0.992
same,normalized growth,"S. cerevisiae deletion strains, locus YLL026W, stronger effect = lower value",0.989
same,normalized growth,"S. cerevisiae deletion strains, locus YLL041C, strain sdh2, stronger effect = lower value",0.98
same,normalized growth,"S. cerevisiae deletion strains, locus YLR027C, strain aat2, stronger effect = lower value",0.972
same,normalized growth,"S. cerevisiae deletion strains, locus YLR039C, strain RIC1, stronger effect = lower value",0.858
same,normalized growth,"S. cerevisiae deletion strains, locus YLR058C, strain SHM2, stronger effect = lower value",0.962
same,normalized growth,"S. cerevisiae deletion strains, locus YLR102C, strain apc9, stronger effect = lower value",1.01
same,normalized growth,"S. cerevisiae deletion strains, locus YLR113W, strain HOG1, stronger effect = lower value",0.919
same,normalized growth,"S. cerevisiae deletion strains, locus YLR221C, strain rsa3, stronger effect = lower value",0.936
same,normalized growth,"S. cerevisiae deletion strains, locus YLR258W, strain gsy2, stronger effect = lower value",0.988
same,normalized growth,"S. cerevisiae deletion strains, locus YLR262C, strain YPT6 (second series), stronger effect = lower value",0.82 (active)
same,normalized growth,"S. cerevisiae deletion strains, locus YLR262C, strain YPT6, stronger effect = lower value",0.921
same,normalized growth,"S. cerevisiae deletion strains, locus YLR268W, strain sec22, stronger effect = lower value",0.932
same,normalized growth,"S. cerevisiae deletion strains, locus YLR320W, strain mms22, stronger effect = lower value",0.967
same,normalized growth,"S. cerevisiae deletion strains, locus YLR330W, strain CHS5, stronger effect = lower value",0.997
same,normalized growth,"S. cerevisiae deletion strains, locus YLR342W, strain FKS1 (second series), stronger effect = lower value",0.808
same,normalized growth,"S. cerevisiae deletion strains, locus YLR342W, strain FKS1, stronger effect = lower value",0.972
same,normalized growth,"S. cerevisiae deletion strains, locus YLR357W, strain rsc2, stronger effect = lower value",0.879
same,normalized growth,"S. cerevisiae deletion strains, locus YLR370C, strain arc18, stronger effect = lower value",0.971
same,normalized growth,"S. cerevisiae deletion strains, locus YLR371W, strain rom2, stronger effect = lower value",1.01
same,normalized growth,"S. cerevisiae deletion strains, locus YLR384C, strain iki3, stronger effect = lower value",0.982
same,normalized growth,"S. cerevisiae deletion strains, locus YLR418C, strain cdc73, stronger effect = lower value",0.907
same,normalized growth,"S. cerevisiae deletion strains, locus YML016C, strain PPZ1, stronger effect = lower value",0.973
same,normalized growth,"S. cerevisiae deletion strains, locus YML032C, strain rad52, stronger effect = lower value",1
same,normalized growth,"S. cerevisiae deletion strains, locus YML120C, strain ndi1, stronger effect = lower value",1.07
same,normalized growth,"S. cerevisiae deletion strains, locus YML124C, strain tub3, stronger effect = lower value",1.01
same,normalized growth,"S. cerevisiae deletion strains, locus YMR058W, strain fet3, stronger effect = lower value",0.947
same,normalized growth,"S. cerevisiae deletion strains, locus YMR078C, strain ctf18, stronger effect = lower value",1
same,normalized growth,"S. cerevisiae deletion strains, locus YMR125W, strain sto1, stronger effect = lower value",1.11
same,normalized growth,"S. cerevisiae deletion strains, locus YMR129W, stronger effect = lower value",0.993
same,normalized growth,"S. cerevisiae deletion strains, locus YMR205C, strain PFK2, stronger effect = lower value",1.03
same,normalized growth,"S. cerevisiae deletion strains, locus YMR223W, strain ubp8, stronger effect = lower value",0.95
same,normalized growth,"S. cerevisiae deletion strains, locus YMR231W, strain pep5, stronger effect = lower value",0.973
same,normalized growth,"S. cerevisiae deletion strains, locus YMR263W, strain SAP30, stronger effect = lower value",0.994
same,normalized growth,"S. cerevisiae deletion strains, locus YMR307W, strain GAS1, stronger effect = lower value",0.862
same,normalized growth,"S. cerevisiae deletion strains, locus YNL067W, strain RPL9B, stronger effect = lower value",0.992
same,normalized growth,"S. cerevisiae deletion strains, locus YNL071W, strain lat1, stronger effect = lower value",0.929
same,normalized growth,"S. cerevisiae deletion strains, locus YNL128W, strain TEP1, stronger effect = lower value",1.02
same,normalized growth,"S. cerevisiae deletion strains, locus YNL153C, strain GIM3, stronger effect = lower value",0.973
same,normalized growth,"S. cerevisiae deletion strains, locus YNL183C, strain NPR1, stronger effect = lower value",0.751 (active)
same,normalized growth,"S. cerevisiae deletion strains, locus YNL209W, strain ssb2, stronger effect = lower value",0.984
same,normalized growth,"S. cerevisiae deletion strains, locus YNL233W, strain BNI4, stronger effect = lower value",0.985
same,normalized growth,"S. cerevisiae deletion strains, locus YNL248C, strain rpa49, stronger effect = lower value",0.974
same,normalized growth,"S. cerevisiae deletion strains, locus YNL250W, strain rad50, stronger effect = lower value",1.01
same,normalized growth,"S. cerevisiae deletion strains, locus YNL271C, strain bni1, stronger effect = lower value",0.99
same,normalized growth,"S. cerevisiae deletion strains, locus YNL298W, strain CLA4, stronger effect = lower value",1.01
same,normalized growth,"S. cerevisiae deletion strains, locus YNL307C, strain MCK1, stronger effect = lower value",0.97
same,normalized growth,"S. cerevisiae deletion strains, locus YNL322C, strain KRE1 (second series), stronger effect = lower value",1.02
same,normalized growth,"S. cerevisiae deletion strains, locus YNL322C, strain KRE1, stronger effect = lower value",1
same,normalized growth,"S. cerevisiae deletion strains, locus YNR049C, strain mso1, stronger effect = lower value",0.983
same,normalized growth,"S. cerevisiae deletion strains, locus YNR052C, strain pop2, stronger effect = lower value",0.984
same,normalized growth,"S. cerevisiae deletion strains, locus YOL006C, strain TOP1, stronger effect = lower value",0.417 (active)
same,normalized growth,"S. cerevisiae deletion strains, locus YOL012C, strain htz1",0.93
same,normalized growth,"S. cerevisiae deletion strains, locus YOL147C, strain pex11, stronger effect = lower value",0.99
same,normalized growth,"S. cerevisiae deletion strains, locus YOR001W, strain rrp6, stronger effect = lower value",0.943
same,normalized growth,"S. cerevisiae deletion strains, locus YOR061W, strain CKA2, stronger effect = lower value",0.985
same,normalized growth,"S. cerevisiae deletion strains, locus YOR069W, strain VPS5, stronger effect = lower value",0.99
same,normalized growth,"S. cerevisiae deletion strains, locus YOR070C, strain gyp1, stronger effect = lower value",0.97
same,normalized growth,"S. cerevisiae deletion strains, locus YOR080W, strain dia2, stronger effect = lower value",0.992
same,normalized growth,"S. cerevisiae deletion strains, locus YOR083W, strain WHI5, stronger effect = lower value",0.997
same,normalized growth,"S. cerevisiae deletion strains, locus YOR106W, strain vam3, stronger effect = lower value",0.865 (active)
same,normalized growth,"S. cerevisiae deletion strains, locus YOR136W, strain idh2, stronger effect = lower value",0.999
same,normalized growth,"S. cerevisiae deletion strains, locus YOR144C, strain elg1, stronger effect = lower value",1.01
same,normalized growth,"S. cerevisiae deletion strains, locus YOR184W, strain ser1, stronger effect = lower value",0.88
same,normalized growth,"S. cerevisiae deletion strains, locus YOR231W, strain MKK1, stronger effect = lower value",0.798 (active)
same,normalized growth,"S. cerevisiae deletion strains, locus YOR265W, strain rbl2, stronger effect = lower value",0.976
same,normalized growth,"S. cerevisiae deletion strains, locus YOR270C, strain vph1, stronger effect = lower value",0.834
same,normalized growth,"S. cerevisiae deletion strains, locus YOR290C, strain snf2, stronger effect = lower value",0.991
same,normalized growth,"S. cerevisiae deletion strains, locus YOR316C, strain cot1, stronger effect = lower value",1.02
same,normalized growth,"S. cerevisiae deletion strains, locus YPL051W, strain arl3, stronger effect = lower value",0.904 (active)
same,normalized growth,"S. cerevisiae deletion strains, locus YPL055C, strain LGE1, stronger effect = lower value",0.987
same,normalized growth,"S. cerevisiae deletion strains, locus YPL078C, strain atp4, stronger effect = lower value",1
same,normalized growth,"S. cerevisiae deletion strains, locus YPL106C, strain sse1, stronger effect = lower value",0.986
same,normalized growth,"S. cerevisiae deletion strains, locus YPL240C, strain hsp82, stronger effect = lower value",0.986
same,normalized growth,"S. cerevisiae deletion strains, locus YPL241C, strain CIN2, stronger effect = lower value",0.998
same,normalized growth,"S. cerevisiae deletion strains, locus YPL256C, strain CLN2, stronger effect = lower value",0.904
same,normalized growth,"S. cerevisiae deletion strains, locus YPR119W, strain clb2, stronger effect = lower value",1.02
same,normalized growth,"S. cerevisiae deletion strains, locus YPR141C, strain kar3, stronger effect = lower value",1.01
same,normalized growth,"S. cerevisiae deletion strains, locus YPR163C, strain tif3, stronger effect = lower value",1
same,normalized growth,"S. cerevisiae deletion strains, locus YPR167C, strain met16, stronger effect = lower value",1.02
same,normalized growth,"S. cerevisiae deletion strains, strain wtn01, stronger effect = lower value",0.977
same,normalized growth,"S. cerevisiae strains, strain wild type, stronger effect = lower value",0.996
